Test results as given in ChEMBL document CHEMBL3988442, “University of Dundee, Small-Polar-MMV Screening Library” (2021).
Among all 48,000 compounds or so, about 13,000 (27%) showed an effect of 50% or more. The list shows a part of the results.

Each molecule was assayed on Wolbachia pipientis (assay: Anti-Wolbachia Cell-Based Screen). Settings: 5 µM.
Type: functional
Parameters: scale not given: in the data most compounds retested in dose-response had high values
`CC(C)NC(=O)N1CCC2(CC1)CCn1c(C3CC3)cnc12` was tested, and the “Percent Effect” value was 5.233%.
With `CC(=O)Nc1ccc(CCC2(NC(=O)C3CCCO3)CCCCC2)cn1` (stereo not given) the “Percent Effect” value was 144.1%.
For `COc1cccc(S(=O)(=O)CCN2CCCN(C(C)=O)CC2)c1`, the “Percent Effect” value was -4.305%.
For `Cc1ccc(S(N)(=O)=O)cc1C(=O)N1C[C@@H](CN(C)C)[C@@H](CO)C1`, the “Percent Effect” value was 4.643%.
In the case of `CC1CCN(CCCNC(=O)Nc2cc3c(cc2Br)OCCO3)CC1`, the “Percent Effect” value is reported as -0.7212%.
With `CSc1ccc(S(=O)(=O)NC2CNC(=O)C2)cc1` (stereo not given) the “Percent Effect” value was -0.4933%.
For `C[C@@H]1CN(C2(C(=O)N3CCSCC3)Cc3ccccc3C2)C[C@H](C)O1`, the “Percent Effect” value was 1.613%.
For `c1cnc2c(C3CCN(Cc4ccsc4)CC3)n[nH]c2n1`, the “Percent Effect” value was -13.91%.
For `Cn1cccc1C(=O)N1CCN(CC2CC2)c2ncccc2C1`, the “Percent Effect” value was -25.73%.
In the case of `COc1ncccc1NC(=O)NCC(O)c1ccc(F)cc1F` (stereo not given), the “Percent Effect” value is reported as 0.8108%.
`O=C(O)[C@@H]1CN(C(=O)c2ccc(F)c(F)c2)C[C@H]1c1cccc(F)c1` was tested, and the “Percent Effect” value was 133.7%.
In the case of `COCCn1cc(C(=O)N2CCCC2c2cccc(C)c2)ccc1=O` (stereo not given), the “Percent Effect” value is reported as 1.918%.
`COC(=O)C(NC(=O)CCc1ccco1)c1cc(F)ccc1F` (stereo not given) was tested, and the “Percent Effect” value was 117.5%.
For `CCc1ccc(OCC(O)CN2CCN(S(C)(=O)=O)CC2)cc1` (stereo not given), the “Percent Effect” value was 13.83%.
`COc1ccccc1C1CNC(=O)c2nc(-c3cn(C)nc3C)[nH]c2C1` (stereo not given) was tested, and the “Percent Effect” value was -4.665%.
With `O=C(Cc1ccccn1)N1CCN(C(=O)CC2CCCCC2)CC1` the “Percent Effect” value was 116.9%.
With `COCC(=O)NC[C@]12COC[C@H]1CN(Cc1ccc3c(c1)OCO3)C2.O=C(O)C(F)(F)F` the “Percent Effect” value was 110%.
For `CN1CCN(Cc2cccnc2)C2(CCN(c3ncccn3)C2)C1=O.O=C(O)C(F)(F)F.O=C(O)C(F)(F)F` (stereo not given), the “Percent Effect” value was -6.592%.
With `CCn1nc2nc(SCC(=O)O)cc(C(F)F)c2c1C` the “Percent Effect” value was 86.56%.
For `CCOC(=O)c1cccc(N2CCCC3(CCC(=O)N(C4CC4)C3)C2)n1` (stereo not given), the “Percent Effect” value was 78.13%.
In the case of `COc1ncccc1C(=O)N1CCN(C(=O)Cc2ccccn2)CC1`, the “Percent Effect” value is reported as 10.82%.
In the case of `CCc1noc(CS(=O)(=O)Cc2ccccc2Cl)n1`, the “Percent Effect” value is reported as -7.562%.
With `Cc1cc(N)nc(SC2CCN(c3ccccc3F)C2=O)n1` (stereo not given) the “Percent Effect” value was 10.35%.
For `COc1ccc(C(=O)N2CCCC2c2ccco2)cc1OC` (stereo not given), the “Percent Effect” value was -0.7331%.
In the case of `CCN(CC)S(=O)(=O)c1ccc2c(c1)N(Cc1cccnc1)C(=O)CS2`, the “Percent Effect” value is reported as 103.1%.
For `Cc1ccc(SCCCNC(=O)c2cn([C@H]3CC[C@@H](N)CC3)nn2)cc1`, the “Percent Effect” value was -20.01%.
In the case of `CCc1nnc2n1CCN(Cc1ccc3c(c1)OCCO3)C2`, the “Percent Effect” value is reported as 1.979%.
For `CCN(C(=O)COC)C(c1cccnc1)c1cc(C)cc(C)c1` (stereo not given), the “Percent Effect” value was 20.72%.
For `CCn1nnc2c1C(COC)CN(Cc1ccco1)C2` (stereo not given), the “Percent Effect” value was 114.9%.
`NC(=O)N1C[C@H](NC(=O)c2cscn2)[C@@H]2OCCC[C@@H]21` was tested, and the “Percent Effect” value was 101.9%.
For `O=C(C1CCOCC1)N1C[C@@H]2OCCN(CCN3CCCC3)[C@@H]2C1`, the “Percent Effect” value was -5.298%.
With `CCOc1ccc(N(C)Cc2nc(C)c(C)o2)cc1` the “Percent Effect” value was 2.822%.
In the case of `O[C@@H]1C[C@@H](c2nc(Cc3ccccc3)no2)N(Cc2ccc(F)cc2)C1`, the “Percent Effect” value is reported as 5.892%.
In the case of `Cc1cnn(C2CN(C(C)c3nc(-c4ccccc4)no3)C2)c1` (stereo not given), the “Percent Effect” value is reported as -0.8523%.
In the case of `Cn1c(-c2ccccc2)nn(CCNS(=O)(=O)c2ccccc2Cl)c1=O`, the “Percent Effect” value is reported as -1.369%.
With `O=S1(=O)C[C@@H]2[C@H](C1)N(Cc1cc(F)cc(Cl)c1)CCN2CCO` the “Percent Effect” value was 3.698%.
In the case of `COc1ccc(OC2CCN(C(=O)c3cnc(C)s3)CC2)cc1`, the “Percent Effect” value is reported as -7.331%.
In the case of `O=C(O)[C@]12CCCN(Cc3cccnc3)[C@@H]1CCN(c1cnccn1)C2`, the “Percent Effect” value is reported as -19.78%.
For `Cc1noc(-c2ccc(N3CCCC(C(N)=O)C3)nc2)n1` (stereo not given), the “Percent Effect” value was -1.352%.
In the case of `Cc1cc(C)c2cc(CNCc3ccccc3)c3nn(C)c(=O)n3c2c1`, the “Percent Effect” value is reported as -7.626%.
For `Cc1nc(O)c2nnn(C[C@H]3CCCN3C(=O)C(C)(C)C)c2n1`, the “Percent Effect” value was 2.685%.
For `Cn1nnnc1SCCC(=O)NCC(C)(C)c1ccccc1F`, the “Percent Effect” value was -11.64%.
For `CCOc1ccc(CNCCCn2ccnc2)cc1Br`, the “Percent Effect” value was 7.125%.
`CCN(C)C(=O)c1ccc(N(C)Cc2cc(-c3cccnc3)no2)nc1` was tested, and the “Percent Effect” value was 3.484%.
With `Cn1cc(C2CCCN2C(=O)c2cnc(-c3cccs3)s2)cn1` (stereo not given) the “Percent Effect” value was 79.27%.
`O=c1n(CCNCc2ccc3ccccc3c2)nc2ccccn12` was tested, and the “Percent Effect” value was 96.37%.
`COc1c(C)cnc(CNC(=O)c2cc(C)nc3onc(C)c23)c1C` was tested, and the “Percent Effect” value was -1.817%.
With `Cc1csc(CNCC2CCCN(C(=O)OC(C)(C)C)C2)n1` (stereo not given) the “Percent Effect” value was 11.13%.
`Cc1ccc(N2CCCC(NC(=O)Cc3csc(C)n3)C2=O)cc1` (stereo not given) was tested, and the “Percent Effect” value was -8.265%.
`Cc1cc(NC(N)=O)ccc1C(=O)N(C)C` was tested, and the “Percent Effect” value was 10.57%.
With `O=S(=O)(C1CC1)N1CCc2ncc(Cn3cccn3)n2CC1` the “Percent Effect” value was -13.53%.
`Cc1oc(-c2ccsc2)nc1CNC(C)Cn1cccn1` (stereo not given) was tested, and the “Percent Effect” value was -4.999%.
With `COCCCNC(=O)Cn1nnc(-c2cc3ccccc3o2)n1` the “Percent Effect” value was -9.995%.
`COCCN(Cc1ccoc1)C(=O)c1ccccn1` was tested, and the “Percent Effect” value was 112.1%.
For `O=C(c1ccc[nH]1)N1CCN(Cc2ccncc2)c2ncccc2C1`, the “Percent Effect” value was 105%.
